Tests used:
Assay in all cases: DAPPL (digital affinity profiling via proximity ligation, sequencing); 10 mM Tris-HCl pH 7.5, 50 mM NaCl, 1 mM DTT, 4% glycerol, room temperature, 30 min; GST-TFs on glutathione beads, 16-mer random dsDNA library, 0.1% formaldehyde crosslink after washing; high values mean tight binding
Details in all cases: protein: recombinant; tags: N-terminal GST; dsDNA, one strand shown
ETV2 = molecular target: T1, ETV2 (Homo sapiens, UniProt O00321 1-342)
T1 sequence: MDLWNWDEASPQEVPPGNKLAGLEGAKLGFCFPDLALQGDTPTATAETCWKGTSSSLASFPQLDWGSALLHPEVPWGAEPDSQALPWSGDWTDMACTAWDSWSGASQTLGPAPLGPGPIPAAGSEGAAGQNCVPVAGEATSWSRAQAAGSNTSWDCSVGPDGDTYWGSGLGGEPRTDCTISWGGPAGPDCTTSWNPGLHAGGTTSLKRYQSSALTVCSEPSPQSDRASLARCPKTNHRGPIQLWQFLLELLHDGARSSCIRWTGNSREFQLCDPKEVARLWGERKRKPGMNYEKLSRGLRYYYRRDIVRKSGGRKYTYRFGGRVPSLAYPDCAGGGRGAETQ
Method in brief: (§1)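 Pools of DNA-barcoded human transcription factors, expressed in yeast as GST fusions on glutathione beads and combined with a tag-only sample, were incubated with 200 nmole of a 16-mer random double-stranded DNA library. Incubation took 30 min at room temperature in Tris/NaCl/DTT/glycerol buffer and was followed by washing, 0.1% formaldehyde crosslinking, proximity ligation (BsaI/T4 ligase, 1 h, 37 °C), PCR amplification and sequencing on an Illumina NextSeq500. Binding signal is the ratio of a hexamer's read frequency for a factor to its frequency for the tag-only sample.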

ELF3 = molecular target: T2, ELF3 (Homo sapiens, UniProt P78545 1-371)
T2 sequence: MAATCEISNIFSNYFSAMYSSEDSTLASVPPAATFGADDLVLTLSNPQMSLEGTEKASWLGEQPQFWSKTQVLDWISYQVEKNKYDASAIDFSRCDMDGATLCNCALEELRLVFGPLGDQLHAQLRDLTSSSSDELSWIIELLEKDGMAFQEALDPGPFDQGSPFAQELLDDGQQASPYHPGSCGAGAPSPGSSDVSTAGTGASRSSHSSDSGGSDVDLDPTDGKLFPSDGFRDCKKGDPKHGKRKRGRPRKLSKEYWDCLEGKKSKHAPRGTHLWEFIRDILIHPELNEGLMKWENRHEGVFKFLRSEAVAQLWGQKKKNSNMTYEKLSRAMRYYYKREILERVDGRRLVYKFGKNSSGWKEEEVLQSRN
Method in brief: as §1

ETV7 = molecular target: T3, ETV7 (Homo sapiens, UniProt Q9Y603 1-341)
T3 sequence: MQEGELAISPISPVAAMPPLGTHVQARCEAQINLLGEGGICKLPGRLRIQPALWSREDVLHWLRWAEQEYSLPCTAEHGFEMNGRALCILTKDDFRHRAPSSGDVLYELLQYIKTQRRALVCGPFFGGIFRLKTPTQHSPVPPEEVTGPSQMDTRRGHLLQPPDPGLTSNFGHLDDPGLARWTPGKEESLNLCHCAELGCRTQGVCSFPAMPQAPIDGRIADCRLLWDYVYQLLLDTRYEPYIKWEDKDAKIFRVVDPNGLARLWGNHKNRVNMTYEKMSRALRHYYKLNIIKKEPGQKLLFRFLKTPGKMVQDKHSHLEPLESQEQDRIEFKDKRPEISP
Method in brief: as §1

ELF5 = molecular target: T4, ELF5 (Homo sapiens, UniProt Q9UKW6-2 1-255)
T4 sequence: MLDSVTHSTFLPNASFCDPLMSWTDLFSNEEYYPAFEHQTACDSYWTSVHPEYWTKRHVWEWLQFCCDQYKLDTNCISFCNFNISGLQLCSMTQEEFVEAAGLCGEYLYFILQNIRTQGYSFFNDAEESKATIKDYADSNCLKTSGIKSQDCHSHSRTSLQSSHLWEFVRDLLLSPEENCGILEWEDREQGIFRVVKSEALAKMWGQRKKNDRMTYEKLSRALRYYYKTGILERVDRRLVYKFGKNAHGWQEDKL
Method in brief: as §1

ELK4 = molecular target: T5, ELK4 (Homo sapiens, UniProt P28324-2 1-405)
T5 sequence: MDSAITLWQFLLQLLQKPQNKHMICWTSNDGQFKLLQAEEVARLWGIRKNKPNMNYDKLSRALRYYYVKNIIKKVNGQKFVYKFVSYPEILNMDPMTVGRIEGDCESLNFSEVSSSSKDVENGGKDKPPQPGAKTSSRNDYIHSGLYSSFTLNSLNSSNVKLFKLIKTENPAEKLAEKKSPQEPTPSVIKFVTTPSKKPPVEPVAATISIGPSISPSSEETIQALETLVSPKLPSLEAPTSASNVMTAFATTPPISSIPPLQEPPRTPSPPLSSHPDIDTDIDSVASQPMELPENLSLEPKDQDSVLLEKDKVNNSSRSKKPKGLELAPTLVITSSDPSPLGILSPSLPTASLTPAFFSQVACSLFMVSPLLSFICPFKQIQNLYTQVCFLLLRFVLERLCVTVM
Method in brief: as §1

CRX = CRX (Homo sapiens, UniProt O43186 1-299)
Chain of CRX (O43186 whole entry): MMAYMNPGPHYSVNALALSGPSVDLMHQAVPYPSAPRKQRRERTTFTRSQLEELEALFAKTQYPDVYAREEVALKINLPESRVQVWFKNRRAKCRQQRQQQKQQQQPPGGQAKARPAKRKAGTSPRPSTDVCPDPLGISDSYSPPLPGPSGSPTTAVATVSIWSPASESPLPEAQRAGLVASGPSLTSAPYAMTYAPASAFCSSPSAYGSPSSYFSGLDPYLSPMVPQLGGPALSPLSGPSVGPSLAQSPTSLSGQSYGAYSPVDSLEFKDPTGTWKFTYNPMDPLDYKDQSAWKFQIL
Method in brief: as §1

| Sequence | binding signal (ETV2) | binding signal (ELF3) | binding signal (ETV7) | binding signal (ELF5) | binding signal (ELK4) | binding signal (CRX) |
| --- | --- | --- | --- | --- | --- | --- |
| AGTGTC | 1.02 fold enrichment (6-mer frequency, TF over GST control) | 1.11 fold enrichment (6-mer frequency, TF over GST control) | 1.16 fold enrichment (6-mer frequency, TF over GST control) | 1.15 fold enrichment (6-mer frequency, TF over GST control) | – | – |
| CGCTGG | 1.03 fold enrichment (6-mer frequency, TF over GST control) | – | 1.02 fold enrichment (6-mer frequency, TF over GST control) | – | 1.01 fold enrichment (6-mer frequency, TF over GST control) | – |
| ACGGCA | – | 1.1 fold enrichment (6-mer frequency, TF over GST control) | – | 1.03 fold enrichment (6-mer frequency, TF over GST control) | – | – |
| TCGTCA | 1.02 fold enrichment (6-mer frequency, TF over GST control) | – | – | – | – | – |
| AGGAAC | 1.15 fold enrichment (6-mer frequency, TF over GST control) | 1.04 fold enrichment (6-mer frequency, TF over GST control) | – | 1.28 fold enrichment (6-mer frequency, TF over GST control) | – | – |
| ATAAGG | 1.02 fold enrichment (6-mer frequency, TF over GST control) | 1.1 fold enrichment (6-mer frequency, TF over GST control) | – | 1.25 fold enrichment (6-mer frequency, TF over GST control) | – | 1.28 fold enrichment (6-mer frequency, TF over GST control) |
| TAACCG | 1.2 fold enrichment (6-mer frequency, TF over GST control) | 1.04 fold enrichment (6-mer frequency, TF over GST control) | 1.02 fold enrichment (6-mer frequency, TF over GST control) | 1.05 fold enrichment (6-mer frequency, TF over GST control) | – | 1.1 fold enrichment (6-mer frequency, TF over GST control) |
| GTGTCC | 1.19 fold enrichment (6-mer frequency, TF over GST control) | 1.22 fold enrichment (6-mer frequency, TF over GST control) | 1.22 fold enrichment (6-mer frequency, TF over GST control) | 1.1 fold enrichment (6-mer frequency, TF over GST control) | – | – |
| ACGATG | 1.14 fold enrichment (6-mer frequency, TF over GST control) | 1.17 fold enrichment (6-mer frequency, TF over GST control) | 1.2 fold enrichment (6-mer frequency, TF over GST control) | 1.01 fold enrichment (6-mer frequency, TF over GST control) | – | – |
| CGTCGC | 1.2 fold enrichment (6-mer frequency, TF over GST control) | 1.1 fold enrichment (6-mer frequency, TF over GST control) | 1.23 fold enrichment (6-mer frequency, TF over GST control) | 1.19 fold enrichment (6-mer frequency, TF over GST control) | – | – |
| AAACCG | 1.03 fold enrichment (6-mer frequency, TF over GST control) | 1.07 fold enrichment (6-mer frequency, TF over GST control) | 1.04 fold enrichment (6-mer frequency, TF over GST control) | 1.02 fold enrichment (6-mer frequency, TF over GST control) | – | – |
| TGTGGT | 1.07 fold enrichment (6-mer frequency, TF over GST control) | 1.2 fold enrichment (6-mer frequency, TF over GST control) | 1.11 fold enrichment (6-mer frequency, TF over GST control) | 1.03 fold enrichment (6-mer frequency, TF over GST control) | 1.03 fold enrichment (6-mer frequency, TF over GST control) | – |
| GGAAGA | 1.09 fold enrichment (6-mer frequency, TF over GST control) | 1.19 fold enrichment (6-mer frequency, TF over GST control) | 1.13 fold enrichment (6-mer frequency, TF over GST control) | 1.58 fold enrichment (6-mer frequency, TF over GST control) | – | – |
| ACCGCA | 1.3 fold enrichment (6-mer frequency, TF over GST control) | 1.29 fold enrichment (6-mer frequency, TF over GST control) | 1.12 fold enrichment (6-mer frequency, TF over GST control) | 1.1 fold enrichment (6-mer frequency, TF over GST control) | 1.05 fold enrichment (6-mer frequency, TF over GST control) | 1.01 fold enrichment (6-mer frequency, TF over GST control) |
| CATGAC | 1.3 fold enrichment (6-mer frequency, TF over GST control) | 1.15 fold enrichment (6-mer frequency, TF over GST control) | 1.11 fold enrichment (6-mer frequency, TF over GST control) | 1.12 fold enrichment (6-mer frequency, TF over GST control) | 1.09 fold enrichment (6-mer frequency, TF over GST control) | – |
| ACTAGG | 1.28 fold enrichment (6-mer frequency, TF over GST control) | – | – | 1 fold enrichment (6-mer frequency, TF over GST control) | 1.03 fold enrichment (6-mer frequency, TF over GST control) | – |
| AGTGGT | – | 1.01 fold enrichment (6-mer frequency, TF over GST control) | 1.14 fold enrichment (6-mer frequency, TF over GST control) | 1.14 fold enrichment (6-mer frequency, TF over GST control) | 1.1 fold enrichment (6-mer frequency, TF over GST control) | – |
| GCTTGT | 1.03 fold enrichment (6-mer frequency, TF over GST control) | 1.09 fold enrichment (6-mer frequency, TF over GST control) | 1.09 fold enrichment (6-mer frequency, TF over GST control) | 1.05 fold enrichment (6-mer frequency, TF over GST control) | – | – |
| GTTATA | – | 1.13 fold enrichment (6-mer frequency, TF over GST control) | 1.05 fold enrichment (6-mer frequency, TF over GST control) | – | – | 1.08 fold enrichment (6-mer frequency, TF over GST control) |
| CTATCA | 1.05 fold enrichment (6-mer frequency, TF over GST control) | 1.02 fold enrichment (6-mer frequency, TF over GST control) | 1.06 fold enrichment (6-mer frequency, TF over GST control) | 1.01 fold enrichment (6-mer frequency, TF over GST control) | 1.06 fold enrichment (6-mer frequency, TF over GST control) | 1.01 fold enrichment (6-mer frequency, TF over GST control) |
| ATTGGC | 1.1 fold enrichment (6-mer frequency, TF over GST control) | 1.24 fold enrichment (6-mer frequency, TF over GST control) | 1.04 fold enrichment (6-mer frequency, TF over GST control) | 1.08 fold enrichment (6-mer frequency, TF over GST control) | 1.06 fold enrichment (6-mer frequency, TF over GST control) | 1.07 fold enrichment (6-mer frequency, TF over GST control) |
| GTTGTA | – | 1.04 fold enrichment (6-mer frequency, TF over GST control) | 1.06 fold enrichment (6-mer frequency, TF over GST control) | – | – | – |
| CAACCG | 1.08 fold enrichment (6-mer frequency, TF over GST control) | 1.08 fold enrichment (6-mer frequency, TF over GST control) | – | – | – | – |
| AGTAAC | 1.05 fold enrichment (6-mer frequency, TF over GST control) | – | – | 1.09 fold enrichment (6-mer frequency, TF over GST control) | – | – |
| ATGGCG | – | 1.03 fold enrichment (6-mer frequency, TF over GST control) | 1.01 fold enrichment (6-mer frequency, TF over GST control) | 1.01 fold enrichment (6-mer frequency, TF over GST control) | – | – |
| ACGACC | 1.34 fold enrichment (6-mer frequency, TF over GST control) | 1.25 fold enrichment (6-mer frequency, TF over GST control) | 1.18 fold enrichment (6-mer frequency, TF over GST control) | 1.17 fold enrichment (6-mer frequency, TF over GST control) | 1.14 fold enrichment (6-mer frequency, TF over GST control) | – |
| GTCCTG | 1.29 fold enrichment (6-mer frequency, TF over GST control) | 1.07 fold enrichment (6-mer frequency, TF over GST control) | 1.26 fold enrichment (6-mer frequency, TF over GST control) | 1.3 fold enrichment (6-mer frequency, TF over GST control) | – | – |

From PMC7862700, “An all-to-all approach to the identification of sequence-specific readers for epigenetic DNA modifications on cytosine”
